# Legend:
# Test in all cases: HT-SELEX; 20 mM HEPES pH 7, 140 mM KCl, 5 mM NaCl, 1 mM K2HPO4, 2 mM MgSO4, 100 uM EGTA, ZnSO4, 0.1% Tween20; room temperature, 1 h; high values mean tight binding
# Conditions in all cases: protein: ivt; tags: eGFP (N-terminal); dsDNA, one strand shown
# ZNF721 full-length = ZNF721 full-length (Homo sapiens, UniProt Q8TF20-2 1-923)
# Summary of the method: (§1)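 A tagged transcription factor, either full-length or its DNA-binding-domain fragment, was made in HEK293 lysate or cell-free extract, immobilised on beads and incubated with a randomized 40-base DNA library for 1 h at room temperature in HEPES/KCl low-stringency buffer containing Tween20. Washed beads were heat-eluted, and the bound DNA was PCR-amplified over successive cycles and Illumina-sequenced at ~3 million 60 bp reads per sample. The binding signal is the relative k-mer count in selected reads, where a higher value means tighter binding.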
# ZNF721 DBD1 = ZNF721 DBD1 (Homo sapiens, UniProt Q8TF20-2 29-461)
# Summary of the method: as §1
# ZNF721 DBD2 = ZNF721 DBD2 (Homo sapiens, UniProt Q8TF20-2 395-923)
# Summary of the method: as §1
# Chain of ZNF721 full-length (Q8TF20 other isoform, or with tags, fused parts or gaps): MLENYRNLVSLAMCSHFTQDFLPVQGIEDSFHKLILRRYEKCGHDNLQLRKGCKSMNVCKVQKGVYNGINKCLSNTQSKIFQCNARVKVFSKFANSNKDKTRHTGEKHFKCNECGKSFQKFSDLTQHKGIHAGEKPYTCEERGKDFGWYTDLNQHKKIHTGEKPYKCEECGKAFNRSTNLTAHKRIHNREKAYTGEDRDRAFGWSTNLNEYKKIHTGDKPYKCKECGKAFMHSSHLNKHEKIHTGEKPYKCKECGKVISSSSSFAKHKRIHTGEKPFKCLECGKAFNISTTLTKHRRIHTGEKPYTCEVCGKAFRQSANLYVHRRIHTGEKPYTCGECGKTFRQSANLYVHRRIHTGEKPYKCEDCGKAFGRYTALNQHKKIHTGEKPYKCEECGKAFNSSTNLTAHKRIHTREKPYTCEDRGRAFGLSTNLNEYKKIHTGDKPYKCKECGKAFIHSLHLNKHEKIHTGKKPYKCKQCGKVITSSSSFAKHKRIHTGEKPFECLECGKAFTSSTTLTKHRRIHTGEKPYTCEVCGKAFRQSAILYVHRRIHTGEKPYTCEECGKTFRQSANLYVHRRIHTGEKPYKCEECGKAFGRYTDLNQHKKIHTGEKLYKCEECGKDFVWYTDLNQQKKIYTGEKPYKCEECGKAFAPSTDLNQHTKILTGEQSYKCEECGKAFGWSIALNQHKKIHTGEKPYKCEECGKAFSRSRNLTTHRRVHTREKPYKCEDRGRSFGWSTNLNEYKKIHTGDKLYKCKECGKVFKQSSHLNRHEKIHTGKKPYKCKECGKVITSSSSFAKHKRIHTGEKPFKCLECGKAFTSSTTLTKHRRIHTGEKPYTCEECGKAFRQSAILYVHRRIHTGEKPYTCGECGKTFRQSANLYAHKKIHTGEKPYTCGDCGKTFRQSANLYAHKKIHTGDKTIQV
# Chain of ZNF721 DBD1 (Q8TF20 17-449): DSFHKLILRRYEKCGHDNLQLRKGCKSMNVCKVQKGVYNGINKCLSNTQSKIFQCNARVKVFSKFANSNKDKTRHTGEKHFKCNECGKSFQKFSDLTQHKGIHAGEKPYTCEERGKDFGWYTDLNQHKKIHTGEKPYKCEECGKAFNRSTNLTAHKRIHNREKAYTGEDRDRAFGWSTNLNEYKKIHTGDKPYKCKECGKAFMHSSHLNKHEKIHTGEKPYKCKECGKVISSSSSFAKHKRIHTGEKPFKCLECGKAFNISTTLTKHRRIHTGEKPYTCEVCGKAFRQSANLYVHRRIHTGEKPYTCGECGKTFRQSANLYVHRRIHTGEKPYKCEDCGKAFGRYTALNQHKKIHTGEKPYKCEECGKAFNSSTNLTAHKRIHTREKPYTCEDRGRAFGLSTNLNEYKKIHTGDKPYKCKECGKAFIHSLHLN
# Chain of ZNF721 DBD2 (Q8TF20 383-911): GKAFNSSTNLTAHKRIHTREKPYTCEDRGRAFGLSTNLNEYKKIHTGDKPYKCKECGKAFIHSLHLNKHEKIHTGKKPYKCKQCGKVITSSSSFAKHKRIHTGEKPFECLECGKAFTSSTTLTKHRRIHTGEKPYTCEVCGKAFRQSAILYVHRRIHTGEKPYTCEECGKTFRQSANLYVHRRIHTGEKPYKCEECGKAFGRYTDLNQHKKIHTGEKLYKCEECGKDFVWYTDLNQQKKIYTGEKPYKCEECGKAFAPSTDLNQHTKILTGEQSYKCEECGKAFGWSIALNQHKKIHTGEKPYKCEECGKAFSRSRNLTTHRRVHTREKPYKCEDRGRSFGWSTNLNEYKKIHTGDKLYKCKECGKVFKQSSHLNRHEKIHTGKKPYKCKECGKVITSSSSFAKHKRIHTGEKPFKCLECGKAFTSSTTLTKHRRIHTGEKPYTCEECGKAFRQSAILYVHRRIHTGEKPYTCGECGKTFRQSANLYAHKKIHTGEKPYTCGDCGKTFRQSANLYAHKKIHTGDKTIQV
Sequence,binding signal (ZNF721 full-length) [relative 10-mer count],binding signal (ZNF721 DBD1) [relative 10-mer count],binding signal (ZNF721 DBD2) [relative 10-mer count]
CCCCCCCCAC,0.257,0.0089,0.00539
AAAAAGCTCA,0.112,0.0408,0.00407
CCCCCCGCCA,0.113,0.00445,0.00372
CCTCCCCGCC,0.138,0.00697,0.00923
CCCGCCCCCC,0.264,0.00982,0.0018
CGCCCCCACC,0.19,0.00945,0.00515
CCACCAACCC,0.156,0.0067,0.00491
ATAAAAAAGC,0.12,0.0221,0.0443
CCCACCCTAC,0.114,0.00748,0.0116
AGAAAAAAGC,0.36,0.107,0.0556
CAACCCCACC,0.149,0.00454,0.00384
CCCATCCCCA,0.106,0.00472,0.00551
CAAAAAAAAC,0.123,0.00243,0.0838
GCCCCCCGCC,0.123,0.00477,0.003
CCCCCTCCAC,0.179,0.00908,0.00479
CCCTCCACCA,0.109,0.00436,0.00659
GAAAAAAAGC,0.29,0.0712,0.0678
GCATACCCAA,0.217,0.00968,0.192
CCACCCGCCC,0.235,0.00922,0.00443

Sequence,binding signal (ZNF721 full-length) [relative 10-mer count],binding signal (ZNF721 DBD1) [relative 10-mer count],binding signal (ZNF721 DBD2) [relative 10-mer count]
CACCCTCCCC,0.212,0.00945,0.00312
GCTTTTTTCA,0.21,0.076,0.0334
CCCTCTCCCC,0.11,0.00564,0.00228
ACCCCCACAC,0.108,0.00312,0.00527
GGGTGGGGCA,0.104,0.00344,0.00216
ACCCCAACCC,0.128,0.00463,0.00348
CCCCACCCTC,0.21,0.00986,0.00599
CCCGCCCCCA,0.153,0.00706,0.00132
CCCCACCAAC,0.136,0.00638,0.00791
CCACCCCACC,0.411,0.0178,0.00731
AAAGCTGCAC,0.11,0.0548,0.0024
CCCCTCCGCC,0.167,0.00766,0.003
CCCACCGACC,0.127,0.00394,0.00455
CCGCCCCCCC,0.197,0.00775,0.00192
CGTCCCACCC,0.127,0.00495,0.00204
CCCCACCTCC,0.24,0.0128,0.00575
CCCCCCGCAC,0.115,0.00372,0.00348
GCTTCATACA,0.231,0.318,0.0018
